Sampled rows, rich in hits. Any-hit rate of the full collection: about 0.71%.
PI4K2A block: qHTS for small molecular inhibitors of PI4K2A; Phosphatidylinositol 4-kinase type 2-alpha (Homo sapiens), Q9BTU6; purified PI4K2A, ADP-Glo luminescence, 1 h; active compounds read low; activity change, negative = inhibition, % at 76.9 µM; hit rate 0.13% among 420,000; in the data active = activity change below about -50%; inconclusive = mostly about -30% to -49%
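ADP-Glo luminescence measured ADP generated by PI4K2A enzyme (4 ug/mL before mixing) with 1.2 mM PI substrate (pre-mix) and 300 microM ATP (pre-mix). Tris pH7.5 buffer with MgCl2, Triton X-100; 1 h reaction at ambient temperature.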
USP1-UAF1 inh: Inhibitors of USP1/UAF1: Primary Screen. AID 743255, 2014. Ubiquitin carboxyl-terminal hydrolase 1 (Homo sapiens), O94782. recombinant USP1/UAF1, Ub-Rhodamine cleavage fluorescence. Potency, µM (top dose mostly 57.1 µM), actives largely listed as inhibitors. hit rate 0.23% among 390,000; note: nearly all actives have a fitted effect of over 60% in size
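Step one: compound is pinned into 1nM USP1/UAF1 in HEPES pH 7.8 buffer with TCEP. Step two: 15 min room-temperature incubation. Step three: Ub-Rho (150nM final) starts cleavage, tracked by fluorescence over six one-minute reads.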
FBPA coupling cs: qHTS Assay for Inhibitors of Fructose-1,6-bisphosphate Aldolase from Giardia Lamblia: Coupling assay counterscreen; coupling enzyme system counterscreen, AmpLite Red fluorescence; activity change, negative = inhibition, % at 58.2 µM, hits read low; hit rate 0.67% among 290,000; AID 2472, 2010; in the data active = activity change below about -30%
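Coupling enzymes only (glyceraldehyde-3-phosphate) + compound, at 57.5 uM final, 10 min RT; add substrate/coupling/AmpLite Red mix, 20 min RT; fluorescence ex 525/em 598 nm. Actives flag coupling-system interference.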
Eya2 phos inh: qHTS Assay for Inhibitors of the Phosphatase Activity of Eya2 | Potency, µM (top dose mostly 76.9 µM), most hits filed as inhibitors | recombinant Eya2, OMFP fluorescence dephosphorylation (OMFP is methylfluorescein phosphate) | Protein phosphatase EYA2 (Homo sapiens), O00167 | hit rate 0.006% among 330,000
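Eya2 protein (added as 0.2 uM solution) was preincubated with compound for 10 min at ambient temperature in 50 mM HEPES pH 7.5, 50 mM NaCl, 5 uM MgCl2, 0.05% BSA, 1 mM DTT. OMFP (added at 50 uM) then reacted 10 min; fluorescence read at 485/525 nm.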
GALK inh: qHTS Assay for Inhibitors of Human Galactokinase (GALK). P51570. Purified GALK, Kinase-Glo residual ATP luminescence. Potency, µM (top dose mostly 57.5 µM), actives largely listed as inhibitors. hit rate 0.007% among 270,000. AID 1868, 2009
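The enzyme phosphorylates galactose (100 uM) using ATP (35 uM); inhibition is detected as higher residual ATP, quantified by bioluminescence after 1 h reaction at room temperature, pH 8.0.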
USP2a inh: qHTS Assay for Inhibitors of Ubiquitin-specific Protease USP2a Using CHOP2 as the Reporter; Potency, µM (highest dose often 38.3 µM), most hits filed as inhibitors; Ubiquitin carboxyl-terminal hydrolase 2 (Homo sapiens), O75604; hit rate 0.01% among 330,000; USP2 core, Ub-CHOP2 coupled fluorogenic reporter, 485/531
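USP2 core (10nM final) preincubated 30min RT with compound in 20mM Tris-HCl pH 8.0, 2mM CaCl2, 2mM beta-mercaptoethanol, 0.05% CHAPS; 25nM Ub-CHOP2 plus 25nM reporter substrate added, fluorescence (Ex485/Em531) read after 60min.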
CASP1 inh CRC: Confirmation Concentration-Response Assay for Allosteric/Competitive Inhibitors of Caspase-1; hit rate 20% among 60; Potency, µM (top dose mostly 57.5 µM), hits mostly inhibitors; AID 896, 2007; purified caspase-1, fluorogenic substrate cleavage; shares compounds with FBPA coupling cs; active = well fitted inhibition curve with a large enough effect in the main read-out, with a control signal flat; inconclusive = small, poorly fitted or top-dose-only effect, or a change in a side signal; inactive = no such curve, though single readings can be large or run the other way
Casp7 confirm: Confirmation Concentration-Response Assay for Allosteric/Competitive Inhibitors of Caspase-7. AID 897, 2007. shares compounds with FBPA coupling cs. 60 tested, under 10 active. recombinant caspase-7, fluorogenic substrate cleavage. Potency, µM (top dose mostly 57.5 µM), actives largely listed as inhibitors; active = well fitted inhibition curve with a large enough effect in the main read-out, with a control signal flat, not every such curve was filed as active; inconclusive = small, poorly fitted or top-dose-only effect, or a change in a side signal; inactive = no such curve, though single readings can be large or run the other way
CASP7 redox cys: Concentration-Response Counterscreen for Redox Active Inhibitors of Caspase-7: Cysteine; Potency, µM (top dose mostly 57.5 µM), most hits filed as inhibitors; shares compounds with FBPA coupling cs; 60 tested, under 10 active; caspase-7 enzyme with cysteine, fluorogenic substrate, redox counterscreen; active = well fitted inhibition curve with a large enough effect in the main read-out, with a control signal flat; inconclusive = small, poorly fitted or top-dose-only effect, or a change in a side signal; inactive = no such curve, though single readings can be large or run the other way
Casp1 cysteine: Concentration-Response Counterscreen for Redox Active Inhibitors of Caspase-1: Cysteine; shares compounds with FBPA coupling cs; recombinant caspase-1, fluorogenic substrate, cysteine buffer; Potency, µM (titrated, usually from 57.5 µM), most hits filed as inhibitors; 60 tested, under 10 active; AID 929, 2007; active = well fitted inhibition curve with a large enough effect in the main read-out, with a control signal flat; inconclusive = small, poorly fitted or top-dose-only effect, or a change in a side signal; inactive = no such curve, though single readings can be large or run the other way
Of the large screens only hits and unclear results are named; the others gave an inactive call (follow-up assays come after a bar, where shown). Unless noted, calls come from the whole dose curve; as a rule, active = well fitted curve in the direction sought with a large enough effect; inconclusive = small, poorly fitted or top-dose-only effect, or another doubt; inactive = no such curve, though single readings can be large; an effect the other way counts as inactive or inconclusive.

Cc1cc(C)cc(N2C(=O)/C(=C\c3ccc(N4CCN(C)CC4)o3)C(=O)NC2=S)c1	USP1-UAF1 inh 32µM
O=C(C1CCN(S(=O)(=O)c2ccc(Br)s2)CC1)N1CCN(c2cccc(C(F)(F)F)c2)CC1	USP1-UAF1 inh inconclusive (no result: FBPA coupling cs, Eya2 phos inh, GALK inh, USP2a inh)
COc1ccc(C(=O)O)cc1OC	none (no result: Eya2 phos inh, GALK inh, USP2a inh)
O=C(O)c1cc[c]([Hg][Cl])cc1	PI4K2A block inconclusive (no result: FBPA coupling cs, GALK inh) | CASP1 inh CRC 10µM | Casp7 confirm inactive | CASP7 redox cys inactive | Casp1 cysteine 2.5µM
O=Nc1c(-c2ccccc2)n(O)[n+]([O-])c1-c1ccccc1	USP1-UAF1 inh inconclusive (no result: FBPA coupling cs, Eya2 phos inh, GALK inh, USP2a inh)
CCn1nc(-c2cccs2)nc2c(=O)n(C)c(=O)nc1-2	PI4K2A block -61, USP1-UAF1 inh 0.22µM, FBPA coupling cs -69, Eya2 phos inh inconclusive, GALK inh 1.3µM | CASP1 inh CRC 0.32µM | Casp7 confirm 0.63µM | CASP7 redox cys inactive | Casp1 cysteine inactive
